{"source": "paper PMC4336329", "about": "(PLoS ONE, 2015)", "note": "Hit rate of the full screen: of about 310,000 compounds, about 14,000 (4.5%) showed an effect of 50% or more. Effects have a minus sign here. The entries come from a sample that favours strong results as a whole.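 Further: peak tail current of the secondary pulse compared with the same well before compound.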", "data": [{"target": "human ether-à-go-go-related gene (hERG) potassium channel (human, UniProt Q12809)", "sequence (Q12809 whole entry, looked up)": "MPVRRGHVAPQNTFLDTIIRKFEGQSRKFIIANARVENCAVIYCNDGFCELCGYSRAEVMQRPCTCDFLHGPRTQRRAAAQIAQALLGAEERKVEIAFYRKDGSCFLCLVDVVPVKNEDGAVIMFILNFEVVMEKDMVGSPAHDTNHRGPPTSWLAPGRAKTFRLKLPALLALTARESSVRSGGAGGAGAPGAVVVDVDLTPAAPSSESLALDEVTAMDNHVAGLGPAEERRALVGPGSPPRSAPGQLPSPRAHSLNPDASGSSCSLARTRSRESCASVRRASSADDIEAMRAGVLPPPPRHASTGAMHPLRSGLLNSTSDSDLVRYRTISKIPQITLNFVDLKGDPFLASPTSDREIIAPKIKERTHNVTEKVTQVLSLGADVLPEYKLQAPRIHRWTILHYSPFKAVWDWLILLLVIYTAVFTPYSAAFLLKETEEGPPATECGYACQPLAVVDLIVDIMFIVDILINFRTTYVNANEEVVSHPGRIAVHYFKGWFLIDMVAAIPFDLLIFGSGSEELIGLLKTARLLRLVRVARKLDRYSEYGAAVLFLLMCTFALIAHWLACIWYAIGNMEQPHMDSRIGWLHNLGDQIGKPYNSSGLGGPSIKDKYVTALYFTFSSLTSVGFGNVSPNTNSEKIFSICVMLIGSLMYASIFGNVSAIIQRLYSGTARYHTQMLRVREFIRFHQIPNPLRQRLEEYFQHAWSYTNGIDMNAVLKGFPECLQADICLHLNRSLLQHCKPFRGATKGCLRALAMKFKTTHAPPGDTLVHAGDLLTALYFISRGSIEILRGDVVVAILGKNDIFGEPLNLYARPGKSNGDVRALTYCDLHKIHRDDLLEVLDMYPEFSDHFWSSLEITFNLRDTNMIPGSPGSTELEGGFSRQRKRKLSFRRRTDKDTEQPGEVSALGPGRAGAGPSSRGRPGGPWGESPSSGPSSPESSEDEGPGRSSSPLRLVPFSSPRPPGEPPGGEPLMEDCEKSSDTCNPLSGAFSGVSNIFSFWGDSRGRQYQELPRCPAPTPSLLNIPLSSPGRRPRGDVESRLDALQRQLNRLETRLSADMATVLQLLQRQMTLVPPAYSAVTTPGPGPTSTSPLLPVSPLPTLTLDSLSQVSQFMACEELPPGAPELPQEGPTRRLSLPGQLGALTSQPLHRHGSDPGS", "assay": "primary screen, population patch clamp on CHO cells stably expressing hERG; higher = less effect of the substance", "units": {"hERG current change (%, negative = inhibition) at 10uM": "%"}, "values": [{"smiles": "Cn1c(Cc2ccccc2)nnc1SCC(=O)Nc1ccc2c(c1)OCO2", "hERG current change (%, negative = inhibition) at 10uM": 5.64}, {"smiles": "CN1CC(C(=O)c2ccc(F)cc2)C(c2ccc(F)cc2)C1", "note": "(stereo not drawn)", "hERG current change (%, negative = inhibition) at 10uM": -30.2}, {"smiles": "CCOc1ccccc1CN1CCN(Cc2nc3ccccc3s2)CC1CCO", "note": "(stereo not drawn)", "hERG current change (%, negative = inhibition) at 10uM": -74.8}, {"smiles": "Cc1oc(-c2cc(F)ccc2F)nc1CN1CCN(C)C(=O)[C@@H]1C", "hERG current change (%, negative = inhibition) at 10uM": 8.32}, {"smiles": "COc1ccc(-c2cn(-c3ccc(SC(F)F)cc3)c3[n+]2CCC3)cc1OC.[Br-]", "hERG current change (%, negative = inhibition) at 10uM": -62.4}, {"smiles": "CCCc1nc2c(C)ccc(C)c2c(N)c1CC", "hERG current change (%, negative = inhibition) at 10uM": -62.5}, {"smiles": "COC(=O)COc1ccc2c(-c3ccc(OC)cc3)cc(=O)oc2c1", "hERG current change (%, negative = inhibition) at 10uM": -39.2}, {"smiles": "COc1ccc2[nH]c3c(=O)n(CCCN4CCOCC4)cnc3c2c1", "hERG current change (%, negative = inhibition) at 10uM": -3.86}, {"smiles": "O=C(COC(=O)c1ccco1)NCc1cccs1", "hERG current change (%, negative = inhibition) at 10uM": 12.4}, {"smiles": "O=C(Nc1ccc(F)cc1F)c1sccc1SCc1cccc(C(F)(F)F)c1", "hERG current change (%, negative = inhibition) at 10uM": -4.52}, {"smiles": "CCN(CC)c1ccc(NC(=O)COc2ccc(N(C)S(=O)(=O)c3cccs3)cc2)cc1", "hERG current change (%, negative = inhibition) at 10uM": 8.15}, {"smiles": "COc1ccc(S(=O)(=O)N2CCN(CCC(=O)Nc3ccc(F)cc3)CC2)cc1", "hERG current change (%, negative = inhibition) at 10uM": -18.9}, {"smiles": "Cc1ccc(S(=O)(=O)N(CCCO)Cc2cc3c(C)ccc(C)c3[nH]c2=O)cc1", "hERG current change (%, negative = inhibition) at 10uM": -45.9}, {"smiles": "COCCCNC(=O)CCc1nnc2ccc(N3CCC(C)CC3)nn12", "hERG current change (%, negative = inhibition) at 10uM": 10.9}, {"smiles": "CCOC(=O)N1CCN(C(=O)CN(C2CCCCC2)S(=O)(=O)c2ccc(Cl)cc2)CC1", "hERG current change (%, negative = inhibition) at 10uM": -47.8}, {"smiles": "CCOC(=O)C1(Cc2ccccc2)CCCN(C(=O)c2cn[nH]c2)C1", "note": "(stereo not drawn)", "hERG current change (%, negative = inhibition) at 10uM": 13.4}, {"smiles": "Cc1ccc(S(=O)(=O)N(Cc2ccc(Cl)cc2)c2ccccc2C(=O)NCc2ccco2)cc1", "hERG current change (%, negative = inhibition) at 10uM": -10.8}, {"smiles": "COc1ccc(/C=C2/SC(=O)N(CCNC(=O)C3CCCN3C(=O)c3cccs3)C2=O)cc1", "note": "(stereo not drawn)", "hERG current change (%, negative = inhibition) at 10uM": -22.8}, {"smiles": "COc1ccc2cc(CN(CCCN3CCOCC3)Cc3nnnn3C3CCCCC3)c(=O)[nH]c2c1", "hERG current change (%, negative = inhibition) at 10uM": -26.5}, {"smiles": "COc1ccc(C(c2nnnn2Cc2ccc(F)cc2)N2CCN(c3ccc(OC)cc3)CC2)cc1", "note": "(stereo not drawn)", "hERG current change (%, negative = inhibition) at 10uM": -7.57}, {"smiles": "COc1ccc(-c2csc(NC(=O)c3ccc(C(C)(C)C)cc3)c2C(=O)O)cc1", "hERG current change (%, negative = inhibition) at 10uM": 24.9}, {"smiles": "Cc1cccc(CCN=c2c([N+](=O)[O-])nn(-c3ccccc3)n2O)c1", "hERG current change (%, negative = inhibition) at 10uM": -15.5}, {"smiles": "CN1C(=O)C(C2c3ccccc3C(=O)N2Cc2ccccc2)C(=O)N(C)C1=O", "note": "(stereo not drawn)", "hERG current change (%, negative = inhibition) at 10uM": 3.38}, {"smiles": "COc1ccccc1-c1ccc(Nc2cccc(C(F)(F)F)c2)nn1", "hERG current change (%, negative = inhibition) at 10uM": 15.4}, {"smiles": "C=C(C)COc1ccc(-c2[nH]ncc2Oc2ccccc2OC)c(O)c1", "hERG current change (%, negative = inhibition) at 10uM": -55.2}, {"smiles": "COc1cc(NC(=O)CSc2nnc3n2C(C)(C)Cc2ccccc2-3)cc(OC)c1", "hERG current change (%, negative = inhibition) at 10uM": 10}, {"smiles": "O=C(COC(=O)c1cnccn1)Nc1ccc2c(c1)OCO2", "hERG current change (%, negative = inhibition) at 10uM": 7.23}, {"smiles": "CCN(CC)C(=O)CSc1nc2c(sc(=S)n2-c2ccccc2)c(=O)n1Cc1ccco1", "hERG current change (%, negative = inhibition) at 10uM": -78.7}, {"smiles": "CCOC(=O)C1CCCN(C(=O)CCC(=O)Nc2ccc3nc(N4CCOCC4)cc(C)c3c2)C1", "note": "(stereo not drawn)", "hERG current change (%, negative = inhibition) at 10uM": -23.7}, {"smiles": "C=CCOc1nc2c(c(=O)n(C)c(=O)n2C)n1Cc1ccccc1Cl", "hERG current change (%, negative = inhibition) at 10uM": -6.73}, {"smiles": "COc1ccc(C2/C=C\\CN(CC3CC3)CC(=O)N2Cc2ccc(F)cc2)cc1", "note": "(stereo not drawn)", "hERG current change (%, negative = inhibition) at 10uM": -21}, {"smiles": "COC(=O)c1[nH]c2ccc(C)cc2c1NC(=O)CN1CCC(C)CC1", "hERG current change (%, negative = inhibition) at 10uM": -8.97}, {"smiles": "O=C(CCCN1C(=O)/C(=C/c2cccc(Br)c2)SC1=S)NCCCN1CCOCC1", "hERG current change (%, negative = inhibition) at 10uM": -18.1}, {"smiles": "Cc1ccc(C(=O)N2CCN(c3ccc(NC(=S)NC(=O)Cc4ccccc4)cc3)CC2)cc1", "hERG current change (%, negative = inhibition) at 10uM": -17.1}, {"smiles": "CCCCn1c(SCC(=O)NCc2ccco2)nc2c(sc3ccccc32)c1=O", "hERG current change (%, negative = inhibition) at 10uM": -16.8}, {"smiles": "CCc1ccc(NC(=O)c2ccc(C3SCC(=O)N3CCc3ccccc3)cc2)cc1", "note": "(stereo not drawn)", "hERG current change (%, negative = inhibition) at 10uM": 6.22}, {"smiles": "COc1ccc(CN2CCc3ccccc3C2)c(OC)c1", "hERG current change (%, negative = inhibition) at 10uM": -28.4}, {"smiles": "COc1ccc(C(=O)n2nc(-c3ccco3)nc2N)cc1", "hERG current change (%, negative = inhibition) at 10uM": -2.65}, {"smiles": "CN(Cc1ccc(Cl)s1)C(=O)CNC(=O)CNC(=O)c1ccc(Cl)cc1Cl", "hERG current change (%, negative = inhibition) at 10uM": -56.8}, {"smiles": "COc1ccc(-c2noc(CCC(=O)NC3CCN(Cc4ccccc4)CC3)n2)cc1", "hERG current change (%, negative = inhibition) at 10uM": -45.7}, {"smiles": "CCn1c(SCC(=O)Nc2nc(C)c(C)s2)nnc1-c1cccs1", "hERG current change (%, negative = inhibition) at 10uM": -73.4}, {"smiles": "Cc1cc(C(=O)N/N=C2/CC(C)CC(C)(C)C2)c(C)o1", "note": "(stereo not drawn)", "hERG current change (%, negative = inhibition) at 10uM": -8.27}, {"smiles": "O=C(O)/C=C/C(=O)Nc1ccc(Oc2ncnc3cc(Cl)ccc23)nc1", "hERG current change (%, negative = inhibition) at 10uM": 18.4}, {"smiles": "O=C(c1cccc(Oc2ccc([N+](=O)[O-])cc2)c1)N1CCOCC1", "hERG current change (%, negative = inhibition) at 10uM": -34.3}, {"smiles": "N/C(=N\\OC(=O)/C=C/c1ccc(Br)cc1)c1ccccn1", "hERG current change (%, negative = inhibition) at 10uM": -6.37}, {"smiles": "O=C(NCC1CCCO1)c1ccc2c(=O)n(CC3CCCO3)c(SCC(=O)N3CCCC3)nc2c1", "note": "(stereo not drawn)", "hERG current change (%, negative = inhibition) at 10uM": 3.95}, {"smiles": "Cc1ccc(NC(=O)CN(C)C(=O)Cc2ccc(Cl)c(Cl)c2)cc1", "hERG current change (%, negative = inhibition) at 10uM": 11.8}, {"smiles": "Cc1ccc(-n2c(SCC(=O)Nc3ccc4c(c3)OCO4)nnc2-c2ccccn2)cc1", "hERG current change (%, negative = inhibition) at 10uM": 4.28}, {"smiles": "Cc1cc(C)c(OCCCCN2CCC(C)CC2)c(Br)c1", "hERG current change (%, negative = inhibition) at 10uM": -72.7}, {"smiles": "Cc1nnc(SCc2nnc(-c3ccccc3Br)o2)n1-c1ccccc1", "hERG current change (%, negative = inhibition) at 10uM": -14.6}, {"smiles": "N/C(Cc1ccc([N+](=O)[O-])cc1)=N\\OC(=O)c1ccccc1F", "hERG current change (%, negative = inhibition) at 10uM": -35.6}, {"smiles": "Nc1ncncc1-c1ccc2ccccc2c1", "hERG current change (%, negative = inhibition) at 10uM": -7.48}, {"smiles": "CC1=C(C(=O)Nc2cc(C(=O)NCCC(C)C)ccc2C)SCCO1", "hERG current change (%, negative = inhibition) at 10uM": -52.4}, {"smiles": "COc1cccc(N2CCN(C(=O)c3oc4ccccc4c3NC(=O)Cc3ccc(OC)c(OC)c3)CC2)c1", "hERG current change (%, negative = inhibition) at 10uM": -14.1}, {"smiles": "COC(=O)CCCC(=O)NC1CCCN(C2Cc3ccccc3C2)C1", "note": "(stereo not drawn)", "hERG current change (%, negative = inhibition) at 10uM": -10.6}, {"smiles": "C=CCNC(=S)N/N=C(\\C)c1ccc(-n2ccnc2)cc1", "hERG current change (%, negative = inhibition) at 10uM": -43}, {"smiles": "O=C(NCc1ccccc1)c1cc2ccccc2o1", "hERG current change (%, negative = inhibition) at 10uM": -4.68}, {"smiles": "CC(C)Oc1cccc(C(=O)NC(=S)Nc2ccc3c4c(cccc24)CC3)c1", "hERG current change (%, negative = inhibition) at 10uM": 14.9}, {"smiles": "CC(=O)N1CCc2cc(S(=O)(=O)CCC(=O)Nc3ccccc3F)ccc21", "hERG current change (%, negative = inhibition) at 10uM": 13.3}, {"smiles": "COc1ccccc1N1CCN(C(=O)c2ccc(Br)s2)CC1.Cl", "hERG current change (%, negative = inhibition) at 10uM": -46.3}, {"smiles": "COC(=O)c1ccc(-c2noc(CN(Cc3ccccn3)CC3CCCO3)n2)cc1", "note": "(stereo not drawn)", "hERG current change (%, negative = inhibition) at 10uM": -75}, {"smiles": "C=CCNC(=O)c1ccc(N(C)S(=O)(=O)c2ccc(OC)cc2)cc1", "hERG current change (%, negative = inhibition) at 10uM": -57.4}, {"smiles": "CCn1c(SCc2ccccc2)nnc1C1CCN(S(=O)(=O)c2ccc(OC)cc2)CC1", "hERG current change (%, negative = inhibition) at 10uM": -60.8}]}]}
